Measurements taken from PubChem BioAssay (NCI).
This is part of a sample that, as a whole, favours compounds with a hit. Of some 79,000 tested, about 15% had one in any assay. Activity calls are given as the source filed them. Rule as the data show it: active = growth inhibition above about 70%; inactive = the rest.

test: NCI Yeast Anticancer Drug Screen. Data for the mlh1 rad18 strain (AID 175); settings: S. cerevisiae mlh1 rad18 strain growth inhibition; at 50.0 µM; stronger effect = higher value
Description: Growth inhibition of yeast strains with defined genetic alterations is measured as a screen for potential anti-cancer activity. Selected strains with alterations in DNA damage repair or cell cycle control were exposed to compounds and growth inhibition was measured relative to vehicle treated controls. The strain used in this assay is mlh1 rad18

SMILES | growth inhibition
c1ccc2c(c1)c1ccccc1c1c3ccccc3c3ccccc3c21 | -20.1% (inactive)
Cc1ccc(S(=O)(=O)c2ccccn2)cc1 | -24.1% (inactive)
C=C(Br)CN=CN(C)C | 23.1% (inactive)
Nc1ccccc1Br | 20.6% (inactive)
COC(=O)C1=C(NC(=O)Nc2ccc([N+](=O)[O-])cc2)OC(C)(C)C1c1ccc(Cl)cc1 (stereo not given) | 29.6% (inactive)
C#CC(C)(C)OC(=O)Nc1cccc(Cl)c1 | 10.7% (inactive)
O=C1C2C3CCC(O3)C2C(=O)N1Cc1ccccc1CN1C(=O)C2C3CCC(O3)C2C1=O (stereo not given) | 95.8% (active)
C=CCOC(=O)OCC=C | 3.1% (inactive)
COCC(=O)Nc1ccccc1 | -6% (inactive)
Cc1cc(C)c(Br)c(C)c1C | -22.7% (inactive)
CC1CNC2C(C)C3C(CC4C5CCC6CC(N=Cc7ccccc7O)CCC6(C)C5CCC43C)OC2(O)C1 (stereo not given) | 0.55% (inactive)
Nc1ccc(S(=O)(=O)N/N=C/c2ccc(O)cc2)cc1 | -11.3% (inactive)
O=C(c1ccccc1Cl)c1ccc2ccccc2c1C(=O)O | 2.95% (inactive)
CSc1cc(C)n2nnnc2n1 | -0.3% (inactive)
Cc1ccc2nc(N(C)C)cc(N(C)C)c2c1 | 7.9% (inactive)
CC(=O)NCCc1ccc(OC(C)=O)c(OC(C)=O)c1 | 16.1% (inactive)
O=[N+]([O-])c1ccc(N(CCO)CCO)nc1 | -17.8% (inactive)
C=CCCC1(C)OC(C)C(C)O1 (stereo not given) | -4.9% (inactive)
O=C1C(=O)c2ccccc2C(O)=C1c1ccc(Br)cc1 | -8.9% (inactive)
Cc1ccc2c(c1)Nc1ccccc1P2(=O)O | -15.4% (inactive)

SMILES | growth inhibition
O=c1[nH]c(SCc2ccco2)nc2ccccc12 | -1.75% (inactive)
CC(C)(C)C1=CC(=N/S(=O)(=O)c2ccccc2)/C(N=[N+]=[N-])=C(Cl)C/1=N\S(=O)(=O)c1ccccc1 | 39% (inactive)
c1ccc(-c2ccccc2-c2ccccc2)cc1 | 20.8% (inactive)
CC(=O)OC1C(COC(=O)c2ccccc2)OC(Nc2ncc(-c3ccc(Br)cc3)s2)C(OC(=O)c2ccccc2)C1OC(=O)c1ccccc1 (stereo not given) | -39.9% (inactive)
COc1ccc(-c2cc(-c3ccccc3)[nH]c(=S)c2C#N)cc1 | -30.1% (inactive)
O=C(O)C(CO)Nc1ccccc1 (stereo not given) | 21.7% (inactive)
CC(C)(O)C(C)(O)C#CC(C)(O)C(C)(C)O (stereo not given) | 6.75% (inactive)
CSc1cc(Cl)c(C)cc1S(=O)(=O)NC(=O)NNc1cccc(C(F)(F)F)n1 | 24.6% (inactive)
CS(=O)(=O)C(c1nc2n(c1O)/C(=N/C(=O)Nc1ccc(Cl)cc1)N=N2)c1nc2n(c1O)/C(=N/C(=O)Nc1ccc(Cl)cc1)N=N2 | -1.15% (inactive)
CC(C)CCOC(=O)COc1ccc(Cl)cc1Cl | -17% (inactive)
c1ccc(C2=NC3(CCCCC3)N=C2c2ccccc2)cc1 | 25.1% (inactive)
CCSCCCCSCC | -2.2% (inactive)
CCOc1ccccc1/C=C(/C#N)C(N)=O | -1.3% (inactive)
c1ccc(-c2cc3ccccc3c(-c3ccccc3)c2-c2ccccc2)cc1 | -15.9% (inactive)
CCCOS(=O)(=O)O | 15.2% (inactive)
CC1(C)CCC(C)(C)c2cc(C(=O)O)ccc21 | 5.05% (inactive)
COC(=O)C(=O)C(C(=O)C(=O)Nc1ccccc1C(N)=O)c1nc2ccc(C(=O)c3ccccc3)cc2[nH]c1=O (stereo not given) | 9.5% (inactive)
COc1ccc(C2C(Cl)C(=O)N2n2cnc3ccccc3c2=O)cc1OC (stereo not given) | -21.6% (inactive)
O=NN(Cc1ccccc1)NC(=O)c1ccccc1 | 11.2% (inactive)
CCOC(SCC)C(O)C(O)C(O)C(O)CO (stereo not given) | -21.6% (inactive)
